Data on seven compounds can be found in PubChem BioAssay (EPA / NIEHS).

Where a structure was tested more than once in an assay, its records may differ in their call. Active and inactive are the calls of the source. How the source made its calls: active means hit-call score of the fitted dose curve at least 0.9, where 1 is the maximum; inactive means score below 0.9.

Read-out in assay [1]: Thrombomodulin, THBD (gene 7056)
As to the kind of experiment: BSK_CASM3C_Thrombomodulin: BioMAP Diversity Plus: CASM3C Assay for Thrombomodulin Biomarker Activity (AID 2283051).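 Further: thrombomodulin protein level measured by ELISA 24 h after dosing.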 To be noted: primary human coronary artery smooth muscle cells; actives raise or lower the signal.

Read-out in assay [2]: Tissue Factor, F3 (gene 2152)
As to the kind of experiment: BSK_CASM3C_TissueFactor: BioMAP Diversity Plus: CASM3C Assay for Tissue Factor Biomarker Activity (AID 2283052).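 Further: cell surface tissue factor protein level read by ELISA.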 The following applies: primary human coronary artery smooth muscle cells; actives raise or lower the signal.

Read-out in assay [3]: Interferon-gamma inducible Protein 10 (IP10), CXCL10 (gene 3627)
Briefly: BSK_hDFCGF_IP10: BioMAP Diversity Plus: hDFCGF Assay for Interferon-gamma inducible Protein 10 (IP10) Biomarker Activity (AID 2283053). To be noted: primary human foreskin fibroblasts; actives raise or lower the signal. The essentials: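 Cells: human dermal foreskin fibroblasts. Exposure: 24 h post-dosing. Detection: IP-10 ELISA, with values expressed against DMSO controls and fitted in both directions.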

Read-out in assay [4]: Urokinase-type plasminogen activator receptor (uPAR), PLAUR (gene 5329)
As to the kind of experiment: BSK_CASM3C_uPAR: BioMAP Diversity Plus: CASM3C Assay for Urokinase-type plasminogen activator receptor (uPAR) Biomarker Activity (AID 2283054).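 Further: cell-surface uPAR protein level quantified by ELISA.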 To be noted: primary human coronary artery smooth muscle cells; actives raise or lower the signal.

Read-out in assay [5]: Vascular cell adhesion molecule 1 (VCAM1), VCAM1 (gene 7412)
As to the kind of experiment: BSK_CASM3C_VCAM1: BioMAP Diversity Plus: CASM3C Assay for Vascular cell adhesion molecule 1 (VCAM1) Biomarker Activity (AID 2283055).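 Further: VCAM-1 protein level quantified by ELISA on the cells.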 To be noted: primary human coronary artery smooth muscle cells; actives raise or lower the signal.

Read-out in assay [6]: Collagen III, COL3A1 (gene 1281)
Briefly: BSK_hDFCGF_CollagenIII: BioMAP Diversity Plus: hDFCGF Assay for Collagen III Biomarker Activity (AID 2283056). The following applies: primary human foreskin fibroblasts; actives raise or lower the signal. The method in brief:
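Human foreskin primary fibroblasts were exposed to test chemicals for 24 h, after which collagen III was quantified by ELISA. Activity was fitted bidirectionally against DMSO as negative control and baseline.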

Read-out in assay [7]: Epidermal growth factor receptor (EGFR), EGFR (gene 1956)
As to the kind of experiment: BSK_hDFCGF_EGFR: BioMAP Diversity Plus: hDFCGF Assay for Epidermal growth factor receptor (EGFR) Biomarker Activity (AID 2283057). To be noted: primary human foreskin fibroblasts; actives raise or lower the signal. The method in brief: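 Dosing human primary skin fibroblasts, then measuring surface EGFR by ELISA at 24 h, gives the endpoint; gains and losses relative to DMSO were fitted in both directions.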

Read-out in assay [8]: Interleukin-8 (IL8), CXCL8 (gene 3576)
As to the kind of experiment: BSK_hDFCGF_IL8: BioMAP Diversity Plus: hDFCGF Assay for Interleukin-8 (IL8) Biomarker Activity (AID 2283058). To be noted: primary human foreskin fibroblasts; actives raise or lower the signal. The essentials: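 hDFCGF human dermal fibroblasts; 24 h chemical exposure; IL-8 by ELISA; bidirectional curve fit vs DMSO baseline; gain or loss of signal scored.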

Read-out in assay [9]: Macrophage colony-stimulating factor (MCSF), CSF1 (gene 1435)
As to the kind of experiment: BSK_hDFCGF_MCSF: BioMAP Diversity Plus: hDFCGF Assay for Macrophage colony-stimulating factor (MCSF) Biomarker Activity (AID 2283060). The following applies: primary human foreskin fibroblasts; actives raise or lower the signal. The essentials:
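Human foreskin primary fibroblasts were treated with test chemical for 24 h, and M-CSF was then measured by ELISA. Data were fitted bidirectionally against DMSO as the negative control and activity baseline.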

Assay [10] can be described thus: BSK_hDFCGF_SRB: Viability Assessment in the BioMAP Diversity Plus: hDFCGF Assay (AID 2283061).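 Further: cells exposed to compound for 24 h before the read.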 The following applies: primary human foreskin fibroblasts. The essentials: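 Human foreskin primary fibroblasts were treated with compound and assessed 24 h after dosing. Total protein was measured by sulforhodamine B staining (0.1% SRB after 10% TCA fixation, 560 nm read) as a cytotoxicity marker, with bidirectional fitting against DMSO baseline.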

Read-out in assay [11]: TIMP metallopeptidase inhibitor 1 (TIMP1), TIMP1 (gene 7076)
As to the kind of experiment: BSK_hDFCGF_TIMP1: BioMAP Diversity Plus: hDFCGF Assay for TIMP metallopeptidase inhibitor 1 (TIMP1) Biomarker Activity (AID 2283062). To be noted: primary human foreskin fibroblasts; actives raise or lower the signal. The essentials: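 Primary human foreskin fibroblasts in the hDFCGF system were dosed with compound for 24 h, then TIMP-1 was measured by ELISA. Activity was fitted bidirectionally relative to DMSO control; parallel SRB staining assessed cytotoxicity.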

Read-out in assay [12]: Monokine induced gamma interferon (MIG), CXCL9 (gene 4283)
Briefly: BSK_hDFCGF_MIG: BioMAP Diversity Plus: hDFCGF Assay for Monokine induced gamma interferon (MIG) Biomarker Activity (AID 2283063). To be noted: primary human foreskin fibroblasts; actives raise or lower the signal. The essentials:
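ELISA read-out of MIG from primary human dermal fibroblasts 24 h post-dosing. Gain or loss of signal fitted bidirectionally, DMSO as baseline.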

Read-out in assay [13]: Matrix Metallopeptidase 1 (MMP1), MMP1 (gene 4312)
Briefly: BSK_hDFCGF_MMP1: BioMAP Diversity Plus: hDFCGF Assay for Matrix Metallopeptidase 1 (MMP1) Biomarker Activity (AID 2283064). The following applies: primary human foreskin fibroblasts; actives raise or lower the signal. The method in brief: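 MMP1 levels quantified by ELISA 24 h after dosing human dermal fibroblast cultures, with parallel SRB total-protein staining for overt cytotoxicity. Data fitted in both directions against DMSO baseline.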

Read-out in assay [14]: Vascular cell adhesion molecule 1 (VCAM1), VCAM1 (gene 7412)
Briefly: BSK_hDFCGF_VCAM1: BioMAP Diversity Plus: hDFCGF Assay for Vascular cell adhesion molecule 1 (VCAM1) Biomarker Activity (AID 2283065).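 On AC50: VCAM-1 protein level quantified by ELISA after 24 h chemical exposure.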 The following applies: primary human foreskin fibroblasts; actives raise or lower the signal. The essentials: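 Primary human foreskin fibroblasts (hDFCGF system) were dosed with chemical and VCAM-1 was measured by ELISA 24 h later. Bidirectional curve fitting used DMSO as negative control and activity baseline.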

Read-out in assay [15]: Plasminogen activator inhibitor-1 (PAI1), SERPINE1 (gene 5054)
As to the kind of experiment: BSK_hDFCGF_PAI1: BioMAP Diversity Plus: hDFCGF Assay for Plasminogen activator inhibitor-1 (PAI1) Biomarker Activity (AID 2283066). To be noted: primary human foreskin fibroblasts; actives raise or lower the signal. The essentials: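 Fibroblasts from human foreskin were treated with test chemical. After 24 h, PAI-1 was measured by ELISA. Activity was fitted in both directions relative to DMSO.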

Read-out in assay [16]: Intercellular Adhesion Molecule 1 (ICAM1), ICAM1 (gene 3383)
Briefly: BSK_KF3CT_ICAM1: BioMAP Diversity Plus: KF3CT Assay for Intercellular Adhesion Molecule 1 (ICAM1) Biomarker Activity (AID 2283067). To be noted: primary human keratinocytes with fibroblasts; actives raise or lower the signal. The method in brief:
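Human keratinocyte plus foreskin fibroblast primary co-culture was exposed to chemical for 24 h. ICAM-1 was then quantified by ELISA, and the data were fit bidirectionally against DMSO as the negative control and baseline.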

Read-out in assay [17]: Interferon-gamma inducible Protein 10 (IP10), CXCL10 (gene 3627)
Briefly: BSK_KF3CT_IP10: BioMAP Diversity Plus: KF3CT Assay for Interferon-gamma inducible Protein 10 (IP10) Biomarker Activity (AID 2283068). The following applies: primary human keratinocytes with fibroblasts; actives raise or lower the signal. The essentials:
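In a primary skin co-culture of keratinocytes and fibroblasts, IP-10 is quantified by ELISA at 24 h after dosing. SRB staining of parallel wells monitors overt toxicity. Curves are fitted both directions against DMSO.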

The nature of assay [18]: BSK_KF3CT_SRB: Viability Assessment in the BioMAP Diversity Plus: KF3CT Assay (AID 2283069). To be noted: primary human keratinocytes with fibroblasts. The method in brief:
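Cytotoxicity was gauged by SRB staining (0.1% SRB, 10% TCA fixation, 560 nm) of parallel cultures at 24 h. The cells were primary human skin keratinocytes co-cultured with fibroblasts, and activity was fitted in both directions against DMSO.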

Read-out in assay [19]: Interleukin-1 alpha (IL1a), IL1A (gene 3552)
Briefly: BSK_KF3CT_IL1a: BioMAP Diversity Plus: KF3CT Assay for Interleukin-1 alpha (IL1a) Biomarker Activity (AID 2283070). To be noted: primary human keratinocytes with fibroblasts; actives raise or lower the signal. The essentials:
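IL-1a was detected by ELISA 24 h after chemical treatment of a co-culture of human skin keratinocytes and foreskin fibroblasts. Gain or loss of signal was fitted against the DMSO baseline.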

The nature of assay [20]: BSK_hDFCGF_Proliferation: Cell Proliferation Assessment in the BioMAP Diversity Plus: hDFCGF Assay (AID 2283059).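 Further: curves fitted for both rise and fall of signal versus DMSO baseline.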 The following applies: primary human foreskin fibroblasts. The method in brief: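 Primary human foreskin fibroblasts, sub-confluent; […]; 10% TCA fix, 0.1% SRB stain, A560 total protein. Gain/loss fitted bidirectionally vs DMSO control.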

For orientation: AC50 means the concentration at which the activity in the assay is half-maximal. `O=C(O)C(F)(F)OC(F)(F)C(F)(F)OC(F)(F)F`: the result in assay [1], in [2], in assay [3], in [4], in [5] and in assay [6] was inactive. The result in assay [7], in assay [8], in [9], in [10], in assay [11] and in [12] was inactive. For the same compound, the result in [13], in assay [14], in assay [15], in assay [16], in [17] and in [18] was inactive. In addition, the outcome in assay [19] was inactive. The AC50 in assay [19] is 47.7 µM (active).
Turning to `Cc1ccc([N+](=O)[O-])cc1C`, the result in assay [1], in assay [2], in [3], in assay [4], in assay [5] and in assay [6] was inactive. Also, the outcome in assay [7], in [8], in [20], in [9], in assay [12] and in assay [13] was inactive. The outcome in assay [14], in assay [15], in assay [16], in assay [17], in [18] and in assay [19] was inactive.
Consider `c1ccc(OP(Oc2ccccc2)Oc2ccccc2)cc1`, for which the outcome in [1], in [2], in [3], in [4], in [5] and in [6] was inactive. The outcome in assay [7], in assay [8], in [9], in assay [10], in assay [11] and in [12] was inactive. For the same compound, the result in [13], in assay [14], in assay [15], in assay [16], in assay [17] and in [18] was inactive. The outcome in assay [19] was inactive.
In the case of `CSC(C)(C)C=NO`, the outcome in assay [1], in assay [2], in assay [3], in assay [4], in [5] and in assay [6] was inactive. In addition, the result in [7], in assay [8], in assay [20], in [9], in assay [11] and in assay [12] was inactive. Also, the outcome in assay [13], in [14], in assay [15], in assay [16], in assay [17] and in assay [18] was inactive. For the same compound, in [19], the result was inactive.
On to `O=C(O)C1C(C(=O)O)C2(Cl)C(Cl)=C(Cl)C1(Cl)C2(Cl)Cl` (configuration not stated), for which the result in [1], in assay [2], in assay [3], in [4], in assay [5] and in [6] was inactive. Besides, the result in [7], in assay [8], in assay [20], in assay [9], in [11] and in assay [12] was inactive. In addition, the outcome in assay [13], in [14], in [15], in [16], in [17] and in assay [18] was inactive. In [19], the result was inactive.
Consider `CCC1(c2ccccc2)C(=O)N=C(O)NC1=O` (configuration not stated), for which the result in assay [1], in assay [2], in [3], in assay [4], in [5] and in [6] was inactive. Besides, the result in assay [7], in assay [8], in assay [20], in assay [9], in [12] and in assay [13] was inactive. For the same compound, the result in assay [14], in [15], in assay [16], in assay [17], in assay [18] and in assay [19] was inactive.
`CCCCCCCc1ccc(O)cc1`: the outcome in assay [1], in assay [2] and in [7] was inactive. Also, the AC50 in assay [3] is 22.6 µM (active); in [4], 38 µM (active); in [5] it was 28.5 µM (active); in assay [6], 15.5 µM (active); in assay [8], 35.1 µM (active); in assay [20] it was 13.5 µM (active). Besides, the AC50 in [9] was 20 µM (active); in assay [11], 32.5 µM (active); in assay [12], 28.5 µM (active); in [13] it was 33.6 µM (active); in assay [14], 20.7 µM (active); in assay [15], 30.3 µM (active). Also, the concentration at half-maximal activity (AC50) in [16] is 33.3 µM (active); in assay [17], 29 µM (active); in assay [18] it was 30.7 µM (active); in assay [19], 30.4 µM (active).
